This is an account of results in PubChem BioAssay (EPA / NIEHS).

Results filed as inconclusive are left out. Activity calls are given as the source filed them. How the source made its calls, unless noted: active means hit-call score of the fitted dose curve at least 0.9, where 1 is the maximum; inconclusive means response in the unintended direction; inactive means score below 0.9.

Sequence of Cytochrome P450 2C19 (Homo sapiens) (P33261 whole entry, looked up): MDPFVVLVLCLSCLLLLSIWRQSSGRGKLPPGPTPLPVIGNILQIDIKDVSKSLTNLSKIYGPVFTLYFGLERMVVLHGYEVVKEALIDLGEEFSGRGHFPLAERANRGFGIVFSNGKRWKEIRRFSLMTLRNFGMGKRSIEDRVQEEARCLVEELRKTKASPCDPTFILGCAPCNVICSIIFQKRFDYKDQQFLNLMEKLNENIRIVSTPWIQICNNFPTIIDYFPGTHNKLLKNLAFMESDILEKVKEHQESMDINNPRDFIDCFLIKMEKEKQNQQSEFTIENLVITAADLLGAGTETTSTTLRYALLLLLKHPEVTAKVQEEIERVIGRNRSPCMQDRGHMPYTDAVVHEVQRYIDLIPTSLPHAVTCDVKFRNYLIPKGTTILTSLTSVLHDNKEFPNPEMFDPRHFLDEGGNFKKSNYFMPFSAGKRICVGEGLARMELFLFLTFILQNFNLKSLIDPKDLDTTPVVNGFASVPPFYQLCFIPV

Read-out in the first assay: glucuronosyltransferase (UGT1A1), UGT1A1 (gene 54658)
The experiment in a line: CLD_UGT1A1_24hr: CellzDirect (CLD) Gene Expression Assay for glucuronosyltransferase (UGT1A1) at 24 hours (AID 2283696). In outline: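 UGT1A1 transcript induction was measured by quantitative nuclease protection assay (chemiluminescence) in human hepatocyte cultures 24 h after daily fresh dosing, with 0.2% DMSO as vehicle and baseline.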
Consider `Oc1ccccc1-c1ccccc1`, for which the result was inactive.
On the same count and under the same terms, the same measure for `CC(C)(C)c1ccc(CSc2cnn(C(C)(C)C)c(=O)c2Cl)cc1`: “inactive”; for `CC(C)C1(C)N=C(c2nc3ccccc3cc2C(=O)O)NC1=O` (configuration not stated): “inactive”.

Read-out in a further assay: ABC Transporter (ABCB11), ABCB11 (gene 8647)
Briefly: CLD_ABCB11_48hr: CellzDirect (CLD) Gene Expression Assay for ABC Transporter (ABCB11) at 48 hours (AID 2283697). In outline:
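Induction of ABCB11 mRNA relative to 0.2% DMSO, measured at 48 h by qNPA chemiluminescence. Cultured human hepatocytes (two donors) received fresh dosing solutions at several concentrations on two consecutive days.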
The term AC50 denotes the concentration at which the activity in the assay is half-maximal. Regarding `CCc1nn(C)c(C(=O)NCc2ccc(C(C)(C)C)cc2)c1Cl`, the AC50 was 37 µM (active).
As for `COC(=O)c1ccccc1C(=O)OC`, the molecule was classed as inactive.
Still for that read-out and setting: for `Oc1ccccc1-c1ccccc1` the value was “inactive”; for `C#CCOS(=O)OC1CCCCC1Oc1ccc(C(C)(C)C)cc1` (configuration not stated), “inactive”; for `Cc1c(F)c(F)c(COC(=O)C2C(/C=C(\Cl)C(F)(F)F)C2(C)C)c(F)c1F` (configuration not stated), “inactive”.
Same read-out and setting: for `COc1nc(C)nc(NC(=O)NS(=O)(=O)c2ccccc2Cl)n1` the value was “inactive”.
Regarding `COC(=O)N(OC)c1ccccc1COc1ccn(-c2ccc(Cl)cc2)n1`, the AC50 was 35.7 µM (active).
On to `CCON=C(CC)C1=C(O)CC(c2c(C)cc(C)cc2C)CC1=O` (configuration not stated), for which the call was inactive.
Turning to `CC(C)(C)c1ccc(CSc2cnn(C(C)(C)C)c(=O)c2Cl)cc1`, the call was inactive.
On the same count and under the same terms, the same measure for `COc1nc(C)nc(NC(=O)NS(=O)(=O)c2ccccc2CCC(F)(F)F)n1`: “inactive”.
As for `O=C(O)c1nc(Cl)ccc1Cl`, the AC50 was 6.55 µM (active).
In the case of `CN(C)C(=S)SSC(=S)N(C)C`, the molecule was called inactive.
On to `COC(=O)C(C)Oc1ccc(Oc2ccc(Cl)cc2Cl)cc1` (configuration not stated), for which the outcome was inactive.

Read-out in the next assay: Cytochrome P450 2C19 (Homo sapiens) (UniProt P33261)
Briefly: CLD_CYP2C19_48hr: CellzDirect (CLD) Gene Expression Assay for xenobiotic metabolism (CYP2C19) at 48 hours (AID 2283700).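 Further: fitted upward so actives raise CYP2C19 mRNA above the 0.2% DMSO vehicle.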 In outline:
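CYP2C19 mRNA induction read by chemiluminescent quantitative nuclease protection assay after 48 h, with fresh compound added daily for two days to cultured human liver hepatocytes. Activity fitted upward against 0.2% DMSO vehicle.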
For the molecule `CC1COC(Cn2cncn2)(c2ccc(Oc3ccc(Cl)cc3)cc2Cl)O1` (configuration not stated), the molecule was called inactive.
With `C=CC1(C)OC(=O)N(c2cc(Cl)cc(Cl)c2)C1=O` (configuration not stated), the molecule was called inactive.
Still for that read-out and setting: for `Cc1cc(Cl)ccc1OCC(=O)O` the value was “inactive”; for `CCOc1cc(Oc2ccc(C(F)(F)F)cc2Cl)ccc1[N+](=O)[O-]`, “inactive”; for `Oc1ccccc1-c1ccccc1`, “inactive”.
On the same count and under the same terms, for `COc1nc(C)nc(NC(=O)NS(=O)(=O)c2ccccc2Cl)n1` the value was “inactive”.
For `CCON=C(CC)C1=C(O)CC(c2c(C)cc(C)cc2C)CC1=O` (configuration not stated), the molecule was called inactive.
Turning to `CC(C)(C)c1ccc(CSc2cnn(C(C)(C)C)c(=O)c2Cl)cc1`, the result was inactive.
Same read-out and setting: the same measure for `O=C(O)c1nc(Cl)ccc1Cl`: “inactive”; for `COC(=O)C(C)Oc1ccc(Oc2ccc(Cl)cc2Cl)cc1` (configuration not stated): “inactive”.

Read-out in a further assay: Cytochrome P450 2C9 (Homo sapiens) (UniProt P11712)
The experiment in a line: CLD_CYP2C9_48hr: CellzDirect (CLD) Gene Expression Assay for xenobiotic metabolism (CYP2C9) at 48 hours (AID 2283701; active means hit-call score of the fitted dose curve at least 0.9, where 1 is the maximum; inactive means score below 0.9). In outline:
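mRNA level measured by quantitative nuclease protection (S1 digestion, chemiluminescent detection) in lysates of human primary hepatocytes exposed 48 h with daily re-dosing. Induction fitted positively versus 0.2% DMSO; morphology-based cytotoxicity flagged yes/no.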
For `Cc1cc(Cl)ccc1OCC(=O)O`, the result was inactive.
On the same count and under the same terms, for `COC(=O)c1ccccc1C(=O)OC` the value was “inactive”.
Consider `C#CCOS(=O)OC1CCCCC1Oc1ccc(C(C)(C)C)cc1` (configuration not stated), for which the molecule was classed as inactive.
Still for that read-out and setting: for `COc1nc(C)nc(NC(=O)NS(=O)(=O)c2ccccc2Cl)n1` the value was “inactive”; for `CCON=C(CC)C1=C(O)CC(c2c(C)cc(C)cc2C)CC1=O` (configuration not stated), “inactive”; for `CC(C)(C)c1ccc(CSc2cnn(C(C)(C)C)c(=O)c2Cl)cc1`, “inactive”.
On to `COc1nc(C)nc(NC(=O)NS(=O)(=O)c2ccccc2CCC(F)(F)F)n1`, for which the molecule was classed as inactive.
Same read-out and setting: for `O=C(O)c1nc(Cl)ccc1Cl` the value was “inactive”; for `COC(=O)C(C)Oc1ccc(Oc2ccc(Cl)cc2Cl)cc1` (configuration not stated), “inactive”.

Read-out in another assay: not listed separately
The experiment in a line: CLD_ACTIN_48hr: CellzDirect (CLD) Gene Expression Assay for Baseline Control (Actin) at 48 hours (AID 2283702). In outline:
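Background-control actin mRNA read by qNPA chemiluminescence at 48 h. Human hepatocyte cultures from two donors received fresh multi-concentration chemical doses daily for two days; 0.2% DMSO served as vehicle baseline.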
In the case of `CC1COC(Cn2cncn2)(c2ccc(Oc3ccc(Cl)cc3)cc2Cl)O1` (configuration not stated), the call was inactive.
On the same count and under the same terms, the same measure for `Cc1cc(Cl)ccc1OCC(=O)O`: “inactive”.
On the same count and under the same terms, for `Cc1c(F)c(F)c(COC(=O)C2C(/C=C(\Cl)C(F)(F)F)C2(C)C)c(F)c1F` (configuration not stated) the value was “inactive”; for `COc1nc(C)nc(NC(=O)NS(=O)(=O)c2ccccc2Cl)n1`, “inactive”; for `CCON=C(CC)C1=C(O)CC(c2c(C)cc(C)cc2C)CC1=O` (configuration not stated), “inactive”.
On the same count and under the same terms, the same measure for `CC(C)(C)c1ccc(CSc2cnn(C(C)(C)C)c(=O)c2Cl)cc1`: “inactive”.
Consider `CCOC(=O)CC(SP(=S)(OC)OC)C(=O)OCC` (configuration not stated), for which the outcome was inactive.
On the same count and under the same terms, for `COc1nc(C)nc(NC(=O)NS(=O)(=O)c2ccccc2CCC(F)(F)F)n1` the value was “inactive”; for `CC(C)C1(C)N=C(c2nc3ccccc3cc2C(=O)O)NC1=O` (configuration not stated), “inactive”.
Still for that read-out and setting: for `CNC(=O)ON=CC(C)(C)SC` the value was “inactive”; for `CN(C)C(=S)SSC(=S)N(C)C`, “inactive”; for `COC(=O)C(C)Oc1ccc(Oc2ccc(Cl)cc2Cl)cc1` (configuration not stated), “inactive”.
